Results taken from PubChem BioAssay.
Inconclusive results are not listed. The source made the active and inactive calls.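 How the source made its calls, unless noted: active means response below a set limit, under 55% cells CD8-positive and vesicle-bound, and CD8 cells' 90th-percentile brightness under 279; inactive means the rest.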

Legend:
[1] = yeast TOR pathway RPL19A-GFP modulators, primary screen, cell-based, S. cerevisiae, multiplex flow cytometry (AID 1862; in the data active means percent of DMSO control GFP below about 86%;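 further: lower values mimic rapamycin by blocking the RPL19A rise seen in DMSO cells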); conditions: S. cerevisiae RPL19A-GFP strain, flow cytometry fluorescence, 3 h; at 10 µM; stronger effect = lower value
[2] = modulators of MEP2-GFP levels in yeast, primary screen, S. cerevisiae, multiplex flow cytometry (AID 1867;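 active means GFP response, as percent of the DMSO control, above the screen-wide mean plus 3 SD, about 139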;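 further: median GFP channel fluorescence of barcode-gated MEP2-GFP cells measured by flow cytometry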); conditions: S. cerevisiae MEP2-GFP strain, 3 h, at 10 µM, stronger effect = higher value, 100% means same as DMSO wells
[3] = modulators of CIT2-GFP expression in yeast, primary screen, S. cerevisiae, GFP fusion, multiplex flow cytometry (AID 1870;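 active means percent response above a set limit, the screen-wide mean plus 3 SD, cut at about 130% in these data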;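 further: barcoded CIT2-GFP strain pooled with four other GFP strains with rapamycin as positive control; median GFP fluorescence per well over plate mean of DMSO wells so 100% = DMSO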); conditions: 3 h, at 10 µM, stronger effect = higher value
[4] = modulators of LAP4-GFP expression in yeast, primary screen, S. cerevisiae, multiplex flow cytometry (AID 1873;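 active means GFP signal, as percent of the solvent control, above the screen mean plus 3 SD, about 149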); conditions: 3 h, at 10 µM, stronger effect = higher value
[5] = modulators of AGP1-GFP expression in yeast TOR pathway, primary screen, cell-based, multiplex flow cytometry, S. cerevisiae (AID 1887;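 active means GFP signal above the screen-wide mean plus 3 SD, that is over about 124.5% of the solvent control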;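 further: AGP1-GFP fusion strain of S. cerevisiae within a five-strain barcoded multiplex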); conditions: 3 h, at 10 µM, stronger effect = higher value
[6] = inhibitors of CD8+ T cell-vesicle binding, pilot screen, LFA-1/ICAM-1 modulator project, MLPCN validation set, flow cytometry (AID 2523); conditions: 2C mouse CD8+ T cells, at 7 µM, stronger effect = lower value; double positive events: measured here: CD8+/vesicle+ event percentage;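 on vesicle binding response: mean PE anti-B7-1 fluorescence of CD8+ cells relative to row control; 100% = QL9-loaded vesicles with DMSO vehicle in the same plate row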
[7] = molecular target: Integrin beta-1 (Homo sapiens) + Integrin alpha-4 (Homo sapiens) (UniProt P13612+P05556); experiment: inhibition of HUTS-21 binding to VLA-4, pilot screen, VLA-4 allosteric modulator project, U937 cells, HUTS-21 mAb, flow cytometry, validation set (AID 2674;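 active means inhibition above 50%, about 3 SD of the validation set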;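 further: antibody binding induced by the VLA-4 ligand LDV present at three times its Kd; 0% = LDV ligand with antibody and no compound and 100% = antibody without LDV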); conditions: HUTS-21 LIBS mAb binding, at 6.7 µM, stronger effect = higher value, binding induced by LDV ligand
[8] = superoxide lowering in aged yeast cells, pilot screen, validation compound set (AID 2706;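 active means superoxide response below 65% of plate, a cut near 3 SD across the whole screen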;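 further: yeast exposed to compound for one week at 30 degrees C before staining; 100% = mean of all compound wells on the same plate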); conditions: S. cerevisiae aging, superoxide DHE fluorescence; at 10 µM; stronger effect = lower value
[9] = molecular target: Beta-adrenergic receptor kinase 1 (Homo sapiens) (UniProt P25098); experiment: GRK2 binders displacing RNA aptamer, biochemical, validation, human GRK2, bead flow cytometry (AID 488806;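 active means aptamer binding inhibition above 30%, about 3 SD of noise from non-fluorescent compounds; inactive means inhibition at or below 30%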); conditions: bead-bound GRK2, FAM-aptamer displacement, at 10 µM, stronger effect = higher value
[10] = molecular target: Beta-2 adrenergic receptor (Homo sapiens) (UniProt P07550); experiment: beta2AR agonists driving receptor internalization, pilot screen, cell-based, FAP fluorogen, flow cytometry, validation set (AID 504459;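 active means percent response above 42, roughly 3 SD of non-fluorescent test compounds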;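 further: agonist-driven loss of surface beta2AR via internalization measured by FAP dye flow cytometry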); conditions: Am2.2-beta2AR cells, FAP surface receptor flow cytometry; at 10 µM; stronger effect = higher value
[11] = molecular target: AP-2 complex subunit beta (Homo sapiens) (UniProt P63010); experiment: inhibitors of arrestin peptide binding to AP2, pilot screen, biochemical, validation set, GST-AP2 beads, flow cytometry (AID 504541;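 active means inhibition above 54%, about 3 SD of non-fluorescent compounds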;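 further: AP2 carries R879A mutation and is captured from E. coli lysate; bead-bound FITC arrestin peptide fluorescence measuring arrestin peptide binding to AP2; 0% = DMSO wells and 100% = excess unlabeled arrestin peptide control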); conditions: FITC arrestin peptide, at 10 µM, stronger effect = higher value, AP2 beta2 appendage fragment, R879A mutant
[12] = yeast V-ATPase proton transport modulators, S. cerevisiae, pHLuorin, HTS validation (AID 504600; in the data active means response above about 15%;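 further: plate controls were DMSO for no effect and reference compound for full effect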); conditions: S. cerevisiae pHLuorin cytosolic pH, at 10 µM, stronger effect = higher value
[13] = test system: anti-desmoglein-3 scFv antibody binding to human DSG3; experiment: inhibitors of anti-DSG3 scFv binding to DSG3, pilot screen, biochemical, validation compound set, bead-based, flow cytometry (AID 588368;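 active means binding below the plate cutoff, the plate median minus 3 SD, with a reading above zero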;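 further: signal is the median channel fluorescence of bead-bound GFP antibody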); conditions: Protein G beads, DSG3-Fc, scFv-GFP binding, at 10 µM, stronger effect = lower value
[14] = inhibitors of fungal efflux pumps CDR1, CDR2, MDR1, pilot screen, validation compound set, multiplex, phenotypic (AID 588506;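 active means efflux inhibition above 0.42, the validation set average plus 4 SD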;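 further: Nile Red retained in cells so higher fluorescence means more efflux inhibition; 0 = negative control wells and 1 = enniatin B 25 µM full block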); conditions: S. cerevisiae pump-expressing triplex, Nile Red efflux flow cytometry; at 10 µM; stronger effect = higher value; the pumps come from Candida albicans
[15] = molecular target: ATP-binding cassette sub-family B member 6 (Homo sapiens) (UniProt Q9NP58); experiment: ABCB6 transporter inhibitors, pilot screen, K562-ABCB6 cells, flow cytometry, validation set (AID 588550;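 active means inhibition above the screen-wide mean plus 3 SD, about 51%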;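 further: 0% = DMSO wells and 100% = benzethonium chloride 70 µM positive control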); conditions: K562-ABCB6 porphyrin accumulation, 1 h, at 10 µM, stronger effect = higher value
[16] = promoters of myeloid differentiation in arrested cells, primary screen, cell-based, GFP/MAC1 double positive, flow cytometry, validation set (AID 588685;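 active means differentiation response of at least 50%, scaled between solvent and reference control, from cells with both markers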;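 further: compound exposure lasts four days before antibody staining and flow analysis; 0% = DMSO wells and 100% = 5 µM fulvestrant positive control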); conditions: ER-HoxA9 marrow cells, stronger effect = higher value, normalized: vehicle 0, fulvestrant 100

Sequence of Beta-2 adrenergic receptor (Homo sapiens) (P07550 whole entry, looked up): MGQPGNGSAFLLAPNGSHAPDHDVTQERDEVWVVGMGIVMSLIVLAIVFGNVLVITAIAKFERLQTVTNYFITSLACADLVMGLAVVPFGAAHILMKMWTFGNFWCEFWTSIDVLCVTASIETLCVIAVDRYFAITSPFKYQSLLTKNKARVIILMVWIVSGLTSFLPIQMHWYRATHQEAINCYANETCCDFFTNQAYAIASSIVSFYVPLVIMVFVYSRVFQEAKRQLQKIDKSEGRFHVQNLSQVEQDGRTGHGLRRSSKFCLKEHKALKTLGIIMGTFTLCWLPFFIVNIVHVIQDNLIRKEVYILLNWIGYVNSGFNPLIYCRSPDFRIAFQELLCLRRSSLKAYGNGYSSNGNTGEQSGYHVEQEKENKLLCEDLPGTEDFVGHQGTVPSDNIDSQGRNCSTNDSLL
Sequence of AP-2 complex subunit beta (Homo sapiens) (P63010 whole entry, looked up, the tested form may be a part, one chain of several): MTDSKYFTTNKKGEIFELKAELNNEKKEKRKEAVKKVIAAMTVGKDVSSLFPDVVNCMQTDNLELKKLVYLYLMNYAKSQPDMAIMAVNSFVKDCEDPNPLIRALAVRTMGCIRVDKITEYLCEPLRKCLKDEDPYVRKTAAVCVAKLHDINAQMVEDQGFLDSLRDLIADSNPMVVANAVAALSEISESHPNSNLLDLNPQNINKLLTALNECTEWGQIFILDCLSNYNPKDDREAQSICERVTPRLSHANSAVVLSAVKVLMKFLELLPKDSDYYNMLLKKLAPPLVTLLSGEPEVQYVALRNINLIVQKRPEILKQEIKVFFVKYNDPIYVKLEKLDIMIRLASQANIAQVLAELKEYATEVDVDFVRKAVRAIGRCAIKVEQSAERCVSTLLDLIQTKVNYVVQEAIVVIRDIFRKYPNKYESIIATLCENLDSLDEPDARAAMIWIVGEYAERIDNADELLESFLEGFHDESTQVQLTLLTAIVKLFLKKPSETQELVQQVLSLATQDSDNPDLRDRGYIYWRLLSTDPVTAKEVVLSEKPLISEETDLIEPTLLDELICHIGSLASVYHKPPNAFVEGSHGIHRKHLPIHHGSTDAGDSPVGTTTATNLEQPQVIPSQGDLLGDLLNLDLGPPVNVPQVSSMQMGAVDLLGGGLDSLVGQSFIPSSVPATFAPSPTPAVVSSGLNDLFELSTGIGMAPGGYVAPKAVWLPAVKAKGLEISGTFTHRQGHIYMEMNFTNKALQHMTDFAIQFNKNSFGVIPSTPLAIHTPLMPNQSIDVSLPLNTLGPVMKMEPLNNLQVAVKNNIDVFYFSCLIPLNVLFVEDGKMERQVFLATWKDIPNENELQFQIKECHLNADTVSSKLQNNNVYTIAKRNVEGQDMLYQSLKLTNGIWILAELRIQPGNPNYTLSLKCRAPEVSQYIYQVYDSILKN
Sequence of Integrin beta-1 (Homo sapiens) + Integrin alpha-4 (Homo sapiens) (P05556 whole entry, looked up): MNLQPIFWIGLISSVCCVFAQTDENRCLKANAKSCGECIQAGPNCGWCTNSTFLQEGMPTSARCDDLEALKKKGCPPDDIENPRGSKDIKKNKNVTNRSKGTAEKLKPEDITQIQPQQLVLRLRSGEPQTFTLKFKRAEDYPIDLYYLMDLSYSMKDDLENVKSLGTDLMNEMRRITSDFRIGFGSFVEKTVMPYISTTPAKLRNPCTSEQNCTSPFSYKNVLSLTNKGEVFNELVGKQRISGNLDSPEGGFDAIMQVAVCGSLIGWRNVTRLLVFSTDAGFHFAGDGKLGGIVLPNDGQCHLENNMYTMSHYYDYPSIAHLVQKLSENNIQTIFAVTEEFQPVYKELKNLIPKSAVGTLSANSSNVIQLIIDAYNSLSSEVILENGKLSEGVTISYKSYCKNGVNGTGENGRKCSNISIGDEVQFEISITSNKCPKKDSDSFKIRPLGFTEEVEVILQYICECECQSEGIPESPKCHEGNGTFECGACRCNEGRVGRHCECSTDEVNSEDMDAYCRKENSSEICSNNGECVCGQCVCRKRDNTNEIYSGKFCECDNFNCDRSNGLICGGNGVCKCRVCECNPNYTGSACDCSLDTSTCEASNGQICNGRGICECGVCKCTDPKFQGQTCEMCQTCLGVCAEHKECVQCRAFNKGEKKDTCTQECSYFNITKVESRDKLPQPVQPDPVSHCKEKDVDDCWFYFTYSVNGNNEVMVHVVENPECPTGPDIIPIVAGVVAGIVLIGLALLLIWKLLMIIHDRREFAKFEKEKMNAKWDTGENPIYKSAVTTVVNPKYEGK
Sequence of Integrin beta-1 (Homo sapiens) + Integrin alpha-4 (Homo sapiens) (P13612 whole entry, looked up): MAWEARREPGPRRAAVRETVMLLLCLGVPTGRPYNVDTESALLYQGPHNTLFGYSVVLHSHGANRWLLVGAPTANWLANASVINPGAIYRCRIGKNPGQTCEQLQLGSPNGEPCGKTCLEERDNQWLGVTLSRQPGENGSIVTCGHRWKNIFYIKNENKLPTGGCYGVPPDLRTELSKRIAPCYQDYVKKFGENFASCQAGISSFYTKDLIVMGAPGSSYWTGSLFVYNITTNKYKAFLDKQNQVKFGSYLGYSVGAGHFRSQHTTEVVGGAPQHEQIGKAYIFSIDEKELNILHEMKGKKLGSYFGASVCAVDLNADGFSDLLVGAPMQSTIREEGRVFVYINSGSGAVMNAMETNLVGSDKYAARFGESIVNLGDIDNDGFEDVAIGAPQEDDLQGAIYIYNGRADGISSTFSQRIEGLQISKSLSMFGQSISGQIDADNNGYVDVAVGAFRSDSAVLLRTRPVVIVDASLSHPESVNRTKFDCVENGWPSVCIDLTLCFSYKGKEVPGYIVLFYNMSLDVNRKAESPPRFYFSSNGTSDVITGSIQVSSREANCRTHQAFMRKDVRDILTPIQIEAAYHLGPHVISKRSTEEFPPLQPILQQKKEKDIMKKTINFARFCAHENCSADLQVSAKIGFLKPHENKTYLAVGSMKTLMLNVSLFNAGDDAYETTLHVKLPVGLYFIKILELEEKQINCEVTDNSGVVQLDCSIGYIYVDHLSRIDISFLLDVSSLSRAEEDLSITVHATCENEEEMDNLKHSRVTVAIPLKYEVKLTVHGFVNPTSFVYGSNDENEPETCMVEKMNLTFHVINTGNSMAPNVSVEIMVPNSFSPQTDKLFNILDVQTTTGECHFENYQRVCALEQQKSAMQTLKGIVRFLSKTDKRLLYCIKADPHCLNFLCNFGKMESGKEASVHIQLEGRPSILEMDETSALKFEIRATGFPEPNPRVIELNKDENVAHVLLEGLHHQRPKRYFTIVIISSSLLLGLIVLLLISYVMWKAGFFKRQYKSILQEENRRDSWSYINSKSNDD
Sequence of ATP-binding cassette sub-family B member 6 (Homo sapiens) (Q9NP58 whole entry, looked up): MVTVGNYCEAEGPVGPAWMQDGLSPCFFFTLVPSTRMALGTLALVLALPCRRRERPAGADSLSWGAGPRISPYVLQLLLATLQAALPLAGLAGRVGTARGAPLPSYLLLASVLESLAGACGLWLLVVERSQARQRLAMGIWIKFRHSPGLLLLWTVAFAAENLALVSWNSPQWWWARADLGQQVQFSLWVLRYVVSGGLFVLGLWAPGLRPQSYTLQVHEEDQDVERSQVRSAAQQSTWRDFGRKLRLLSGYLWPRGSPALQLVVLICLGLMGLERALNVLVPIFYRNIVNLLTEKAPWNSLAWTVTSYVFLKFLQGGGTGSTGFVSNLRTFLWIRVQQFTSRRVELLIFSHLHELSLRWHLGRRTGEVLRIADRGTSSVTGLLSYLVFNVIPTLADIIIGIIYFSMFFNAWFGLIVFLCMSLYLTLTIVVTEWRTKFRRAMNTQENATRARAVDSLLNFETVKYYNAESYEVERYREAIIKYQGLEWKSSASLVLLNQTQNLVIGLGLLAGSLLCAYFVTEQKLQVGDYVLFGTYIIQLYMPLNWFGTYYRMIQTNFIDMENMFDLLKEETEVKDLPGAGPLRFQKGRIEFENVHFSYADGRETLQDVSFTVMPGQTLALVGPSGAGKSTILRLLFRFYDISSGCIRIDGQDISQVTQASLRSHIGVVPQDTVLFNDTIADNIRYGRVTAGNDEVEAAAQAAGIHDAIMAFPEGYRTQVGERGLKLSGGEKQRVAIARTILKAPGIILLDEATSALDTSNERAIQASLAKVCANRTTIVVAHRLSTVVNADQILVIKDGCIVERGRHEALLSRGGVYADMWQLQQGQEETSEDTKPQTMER
Sequence of Beta-adrenergic receptor kinase 1 (Homo sapiens) (P25098 whole entry, looked up): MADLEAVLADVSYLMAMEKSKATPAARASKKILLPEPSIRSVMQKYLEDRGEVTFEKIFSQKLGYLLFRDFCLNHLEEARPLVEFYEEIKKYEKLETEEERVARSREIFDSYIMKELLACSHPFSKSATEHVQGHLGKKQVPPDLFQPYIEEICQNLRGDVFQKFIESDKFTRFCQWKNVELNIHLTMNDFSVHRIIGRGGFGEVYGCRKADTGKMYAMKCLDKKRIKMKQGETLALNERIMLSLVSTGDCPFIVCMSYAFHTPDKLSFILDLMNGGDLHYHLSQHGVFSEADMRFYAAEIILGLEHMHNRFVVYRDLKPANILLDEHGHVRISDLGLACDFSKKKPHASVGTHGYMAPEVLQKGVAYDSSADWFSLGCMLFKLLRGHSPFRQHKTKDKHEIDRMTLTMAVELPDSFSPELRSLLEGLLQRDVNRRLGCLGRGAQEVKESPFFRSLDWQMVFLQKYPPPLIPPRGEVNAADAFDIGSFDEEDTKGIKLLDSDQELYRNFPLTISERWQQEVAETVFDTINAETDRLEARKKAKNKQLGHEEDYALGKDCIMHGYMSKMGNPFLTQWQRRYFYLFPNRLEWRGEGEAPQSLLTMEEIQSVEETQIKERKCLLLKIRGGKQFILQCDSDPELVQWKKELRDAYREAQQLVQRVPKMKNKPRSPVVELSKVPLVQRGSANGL

Clc1ccc2c(c1)[C@H]1OCC[C@H]1[C@@H](c1ccco1)N2
54.8%: double positive events [6]
inactive: percent of DMSO control GFP [1] 108% | GFP response vs DMSO [2] 105% | percent response of DMSO control [3] 107% | GFP response vs DMSO [4] 113% | GFP response, % of DMSO [5] 88.8% | vesicle binding response [6] 144% | inhibition [7] 1.59% | superoxide response (% of plate) [8] 103% | aptamer binding inhibition [9] -1% | response [10] 3.26% | inhibition [11] 3.61% | response [12] 3.05% | binding (% of control) [13] 104% | efflux inhibition (fraction of control) [14] 0.27 | inhibition [15] -23% | differentiation response [16] -16.3%

O=C(O)CCCN1C(=O)NC2NC(=O)NC21 (stereo unspecified)
64.9%: double positive events [6]
inactive: percent of DMSO control GFP [1] 103% | GFP response vs DMSO [2] 114% | percent response of DMSO control [3] 101% | GFP response vs DMSO [4] 86.1% | GFP response, % of DMSO [5] 97.5% | vesicle binding response [6] 914% | inhibition [7] -1.49% | superoxide response (% of plate) [8] 106% | aptamer binding inhibition [9] 3% | response [10] 0.46% | inhibition [11] 35.1% | response [12] -1.41% | binding (% of control) [13] 98.4% | efflux inhibition (fraction of control) [14] -0.04 | inhibition [15] 25% | differentiation response [16] 33.5%

COC(=O)c1ccccc1NC(=O)NCc1ccccc1
inactive: percent of DMSO control GFP [1] 96.3% | GFP response vs DMSO [2] 131% | percent response of DMSO control [3] 104% | GFP response vs DMSO [4] 85.8% | GFP response, % of DMSO [5] 87.3% | vesicle binding response [6] 165% | inhibition [7] -0.33% | superoxide response (% of plate) [8] 99% | aptamer binding inhibition [9] 6% | response [10] -13.3% | inhibition [11] 0.05% | response [12] 1.35% | binding (% of control) [13] 104% | efflux inhibition (fraction of control) [14] -0.28 | inhibition [15] 15% | differentiation response [16] 0%
63%: double positive events [6]
